Assay outcomes (PubChem)
TNF death inh: blocks TNF-alpha induced death of Jurkat FADD-/- cells | Jurkat FADD-/- TNF necroptosis rescue, ATP luminescence, 24 h; 0 = TNF only, 100 = no-TNF cells | activation (protection from cell death), % at 10 µM | 220,000 compounds, 0.068% hits | AID 463075;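 active = activation, meaning protection from cell death, of at least 50% relative to plate controls; inactive = activation below 50%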;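 also: necroptosis triggered by 40 ng/mL TNF-alpha added together with compound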
14-3-3 Bad PPI: disrupts binding of bovine 14-3-3 zeta to phospho-Bad peptide; P63103; TR-FRET 14-3-3zeta/Dy647-pBad peptide displacement, 1 h; inhibition, % at 21.7 µM; 220,000 compounds, 0.71% hits; AID 781;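 active = inhibition above about 70%, limit read from the data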
Target sequence (P63103 whole entry, looked up): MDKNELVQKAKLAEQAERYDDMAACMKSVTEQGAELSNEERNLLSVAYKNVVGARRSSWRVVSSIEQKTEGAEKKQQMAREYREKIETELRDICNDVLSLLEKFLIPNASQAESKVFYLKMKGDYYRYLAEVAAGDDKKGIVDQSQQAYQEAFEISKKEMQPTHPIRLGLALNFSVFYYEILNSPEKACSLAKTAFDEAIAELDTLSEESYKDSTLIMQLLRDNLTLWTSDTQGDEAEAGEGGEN
ROMK primary: modulators of human ROMK potassium channel. P48048. Tet-inducible ROMK, thallium flux fluorescence; actives lie on both sides. B-score at 10 µM. 130,000 compounds, 2% hits;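 active = signal ratio slope over the read window, or its plate-corrected B-score, at least 3 SD from the plate mean, either direction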;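 also: B-score of the F/F0 ratio slope over 7 to 12 s after thallium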
Target sequence (P48048 whole entry, looked up): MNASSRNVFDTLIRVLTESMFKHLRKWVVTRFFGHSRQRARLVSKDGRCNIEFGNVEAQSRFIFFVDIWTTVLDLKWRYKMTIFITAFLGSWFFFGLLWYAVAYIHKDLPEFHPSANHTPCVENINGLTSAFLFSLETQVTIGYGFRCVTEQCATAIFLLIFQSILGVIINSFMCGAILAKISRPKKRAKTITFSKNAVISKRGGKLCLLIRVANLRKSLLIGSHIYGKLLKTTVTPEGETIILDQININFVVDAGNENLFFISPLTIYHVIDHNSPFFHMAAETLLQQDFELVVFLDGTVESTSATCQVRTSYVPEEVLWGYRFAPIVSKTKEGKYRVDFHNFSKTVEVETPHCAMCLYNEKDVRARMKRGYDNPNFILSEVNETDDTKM
L929 necroptosis: L929 zVAD cell death inhibition; L929 zVAD necroptosis rescue, ATP luminescence, 24 h; with zVAD 60 µM; viability rescue, % at 10 µM; 220,000 compounds, 0.38% hits; AID 1377;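 active = activation, scaled between plate controls, above about 75%, limit read from the data; inactive = activation under that limit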
HMGR II inh: E. faecalis class II HMG-CoA reductase inhibition | purified E. faecalis HMGR, NADPH absorbance 340 nm kinetic | inhibition, % at 10 µM | 190,000 compounds, 0.41% hits | AID 1066;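 active = inhibition above a set limit, the median over all tested compounds plus 3 SD, cut at about 9.5% in these data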;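 also: enzyme runs in reverse so mevalonate oxidation gives rising NADPH absorbance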
Calpain2 inh: blocks pig calpain II enzyme activity. purified calpain II, fluorogenic peptide substrate, 30 min. inhibition, % at 16 µM. 220,000 compounds, 0.37% hits. AID 1236;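 active = inhibition above about 50%, limit read from the data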
Each line names hits and unclear results; the compound was inactive in the other large screens; [ ] = remark or other dose. Compounds with a hit are over-represented: about 3% of the library has one in this group of screens.

CC(=O)NC1=NN(C(C)=O)C2(CCCC2)S1	none
CC(CNS(=O)(=O)c1ccccc1)(c1ccccc1)N1CCOCC1 (centres undefined)	none (no result: ROMK primary)
O=C(CCc1nc2ccccc2c(=O)[nH]1)OCc1ccc(Cl)cc1Cl	none
CCCCCOCC1CC(C/C(C)=N/NC(N)=S)C(=O)O1 (centres undefined)	none
CCCOc1ccc(N)cc1N	14-3-3 Bad PPI 92[fluorescence artefact?]
CN(CCO)CCC(=O)NC1(C)CS(=O)(=O)CC1S(=O)(=O)O (centres undefined)	none (no result: ROMK primary, HMGR II inh)
CC(=O)Nc1ccc(Nc2ccc(S(=O)(=O)C(F)(F)F)cc2[N+](=O)[O-])cc1	Calpain2 inh 55 (no result: ROMK primary)
CC(=O)Nc1ccc(NC(=O)C(OC(=O)c2ccccc2)C(OC(=O)c2ccccc2)C(=O)O)cc1 (centres undefined)	none
Cc1ccn2c(NC(=O)c3ccccc3)c(-c3cccs3)nc2c1	14-3-3 Bad PPI 70[fluorescence artefact?] (no result: ROMK primary)
CC(C)CCn1c(=O)c2ccccc2n2c(CN3C(=O)NC4(CCC(C)CC4)C3=O)nnc12 (centres undefined)	ROMK primary 4
O=C1Nc2ccccc2/C1=N/N=C/c1ccc(-c2ccc([N+](=O)[O-])cc2)o1	14-3-3 Bad PPI 95
NC(=O)CSc1nnc(-c2cc(-c3ccc(Cl)cc3)nc3ccccc23)o1	none
COc1cc(S(=O)(=O)Nc2ccccc2C)ccc1NC(=O)c1ccncc1	HMGR II inh 16
CC1CCCCC1NC(=O)COC(=O)COc1ccccc1Cl (centres undefined)	none
CC(C)CC(C(=O)NCC1CCCO1)N(C(=O)Cn1nnc(-c2ccc(F)cc2)n1)c1ccccc1F (centres undefined)	none (no result: ROMK primary)
Cc1ccc2oc(Nc3nc(-c4ccccc4)cc(=O)[nH]3)nc2c1	14-3-3 Bad PPI 88
Cc1ccccc1C(=O)c1cccn1CC(=O)NC(C)c1ccc2c(c1)OCCO2 (centres undefined)	HMGR II inh 12
COCCNC(=O)/C(C#N)=C/c1cccs1	none (no result: ROMK primary, HMGR II inh)
Cc1cc(C(=O)CSCc2nnc3n(CCC(C)C)c(=O)c4ccccc4n23)c(C)n1C	none (no result: 14-3-3 Bad PPI, ROMK primary, HMGR II inh, Calpain2 inh)
CC(CC(=O)NC(C)c1ccc2c(c1)OCCO2)c1ccccc1 (centres undefined)	none (no result: ROMK primary)
O=c1c2ccccc2nc2n1CCN2Cc1ccc(Cl)cc1	none (no result: ROMK primary)
Cc1csc(SCC(=O)NC(=O)NC2CCCC2)n1	TNF death inh 56
Cc1ccc2sc(N(CCCN(C)C)C(=O)c3ccc(Br)s3)nc2c1C	none
CN1CCN(c2ccc(C(=O)c3ccc(Br)cc3)cc2[N+](=O)[O-])CC1	none
O=[N+]([O-])c1ccc(Oc2cccc(F)c2)c2ccncc12	Calpain2 inh 51
O=[N+]([O-])c1cc(-c2ncccn2)cs1	none (no result: L929 necroptosis)
O=C(Nc1ccc(N2CCCCC2)cc1)c1ccc2c(c1)OCCO2	HMGR II inh 27
CCCOC(=O)Nc1ccc(S(=O)(=O)Nc2ncccn2)cc1	none (no result: ROMK primary, HMGR II inh)
CC(C(=O)O)n1nc2ccccc2n1 (centres undefined)	14-3-3 Bad PPI 71
COC(=O)c1ccc(C(NC(=O)OCc2ccccc2)/C(C)=C/[C@@H](C)C(=O)NCc2ccc(-c3ccccc3)cc2)cc1 (some centres undefined)	HMGR II inh 14
COC(=O)c1cccc(NC(=O)CSc2nc3cccnc3n2C)c1	ROMK primary -3.4 (no result: 14-3-3 Bad PPI)
O=C(NCCOC12CC3CC(CC(C3)C1)C2)c1cccc(Br)c1	none
O=C(N/N=C/c1ccc2c(c1)OCO2)c1cc2ccccc2o1	none (no result: ROMK primary, HMGR II inh)
Cc1ccc(S(=O)(=O)Oc2ccc(/C=C3/N=C(c4ccccc4)OC3=O)cc2)cc1	none
Cc1ccc(OCC(=O)Nc2ccc(N3CCCC3)cc2)cc1C	14-3-3 Bad PPI 74[fluorescence artefact?] (no result: ROMK primary)
CCOc1ccccc1C(=O)N1c2ccccc2Sc2ccccc21	Calpain2 inh 55
CC1Cc2ccccc2N1C(=O)c1nn(C)cc1Br (centres undefined)	none
C=CCc1c(C)nc(-c2ccccc2)nc1N/N=C(\C)c1ccc(N)cc1	14-3-3 Bad PPI 74[fluorescence artefact?]
O=C(N=Nc1c(O)n(Cc2ccccc2)c2ccccc12)c1ccc(O)cc1	none
CCCc1nc2ccc(NC(=O)NCCC(=O)OCC)cc2c(=O)n1Cc1cccc(Cl)c1	none
CCOC(=O)c1ccc(NC(=O)Nc2cccc(C)n2)cc1	none
COc1ccc(CN2CCN(C(=O)c3cccs3)CC2)cc1Br	14-3-3 Bad PPI 78 (no result: ROMK primary)
Clc1ccsc1-c1csc(-c2cccnc2)n1	none
O=C1C2CCCN2C(=O)N1CCCCN1CCN(c2ccccc2)CC1 (centres undefined)	none
Cc1ccc(NC(=O)CN(C)Cc2nc3c(Br)cc(Br)cc3c(=O)[nH]2)cc1	none
COc1ccc(/C=C/C(=O)NC(=S)Nc2cc3oc4ccccc4c3cc2OC)cc1	Calpain2 inh 62 (no result: ROMK primary)
C#CCOCCOCCOCCNc1nc(N2CCN(C(=O)Cn3cc(CCCN=C(N)N)nn3)CC2)nc(N2CCN(C(=O)[C@H]([C@@H](C)CC)n3cc(CCCN=C(N)N)nn3)CC2)n1	14-3-3 Bad PPI 86
O=C1NC(=S)S/C1=C\C=C\c1ccc([N+](=O)[O-])o1	14-3-3 Bad PPI 87 (no result: ROMK primary, HMGR II inh)
CC12CCC(C(=O)Nc3cc(Cl)ccc3Cl)(C/C1=N\O)C2(C)C (centres undefined)	none (no result: ROMK primary)
O=C(N/N=C/C(Cl)=C/c1ccccc1)c1cnccn1	HMGR II inh 14 (no result: ROMK primary)
c1ccc(-c2nc(NCc3ccco3)c3oc4ccccc4c3n2)cc1	14-3-3 Bad PPI 73 (no result: ROMK primary)
COc1ccccc1OCCCCCc1c(C)n[nH]c1C	14-3-3 Bad PPI 72 (no result: ROMK primary)
CCOC(=O)c1ccc(-n2ccnc2)c(NC(=O)c2ccc(C(C)(C)C)cc2)c1	none
O=S(=O)(Cc1ccccc1)NCC1CCCO1 (centres undefined)	none (no result: ROMK primary)
O=C(NC(=S)N1CCN(Cc2ccc3c(c2)OCO3)CC1)c1cccc(Br)c1	ROMK primary 4.9
CCOc1ccc(NS(=O)(=O)c2ccc(NC(=O)[C@@H]3CCCC[C@@H]3C(=O)O)cc2)cc1	none (no result: ROMK primary)
COc1ccccc1C(=O)NNC(=O)c1ccc(NC(=O)CC(C)C)cc1	none
Cc1ccc(NC2=C/C(=N/S(=O)(=O)c3cccs3)c3ccccc3C2=O)cc1C	Calpain2 inh 50
CSCCC(N=C(NS(=O)(=O)c1ccc(Br)cc1)c1ccccc1)C(=O)O (centres undefined)	none
Cc1cnccc1CNC(=O)CC1C(=O)NCCN1CC(C)(C)C (centres undefined)	none
Cc1nn(-c2ccccc2)c(Cl)c1CN(C(=O)CCl)c1cccc2ccccc12	none
COc1cccc(C(=O)Nc2cccc(-c3nnc(-c4ccco4)o3)c2)c1	Calpain2 inh 56
COc1ccc(CCNC(=O)C(=O)Nc2nccs2)cc1OC	none (no result: ROMK primary)
CC(Sc1nnc(Nc2ccccc2)s1)C(=O)Nc1nc(-c2ccccc2)cs1 (centres undefined)	none
